Screens as filed in PubChem.
Rows were chosen to be rich in hits. Some 2.4% of all compounds tested hit in one or more screens of this group.
D2 ag-1 = activates the human D2 dopamine receptor | activation, % at 2 µM | P14416 | 0.53% of 340,000 active | HEK293 T-REx D2 cells, calcium flux agonist mode;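 active = activation over 3 SD above normal in the single-dose calcium agonist read, cut at about 30% in these data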
Target sequence (P14416 whole entry, looked up): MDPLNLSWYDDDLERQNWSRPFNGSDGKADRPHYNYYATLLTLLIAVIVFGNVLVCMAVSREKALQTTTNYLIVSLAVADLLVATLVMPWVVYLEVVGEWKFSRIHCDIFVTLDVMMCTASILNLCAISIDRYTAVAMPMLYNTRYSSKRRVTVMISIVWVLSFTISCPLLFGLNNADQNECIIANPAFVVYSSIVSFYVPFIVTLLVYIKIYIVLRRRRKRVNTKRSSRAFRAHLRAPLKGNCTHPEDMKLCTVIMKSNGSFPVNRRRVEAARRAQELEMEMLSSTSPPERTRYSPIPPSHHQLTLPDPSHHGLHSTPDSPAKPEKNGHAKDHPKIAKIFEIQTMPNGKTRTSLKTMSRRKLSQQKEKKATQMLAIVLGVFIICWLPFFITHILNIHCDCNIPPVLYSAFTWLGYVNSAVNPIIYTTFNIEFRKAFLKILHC
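Agonism is scored from calcium flux in a force-coupled, inducible HEK293 cell line expressing D2, read kinetically for 180 s after compound addition against dopamine controls.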
D2 ag-2 = human D2 receptor agonism in beta-arrestin assay. P14416. 0.084% of 360,000 active. activation, % (concentration not given with the values). AID 624465. DiscoveRx PathHunter D2 beta-arrestin, luminescence, 90 min; 100% = 57 uM dopamine signal; in the data active = activation above about 40%; inconclusive = between about 15% and that limit
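Agonist mode: compounds alone added to overnight-plated D2 PathHunter cells for 90 min at 37 C, with 57 uM final dopamine (EC100) defining full response. Beta-arrestin recruitment detected by chemiluminescent reagent, read after 1 h at ambient temperature.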
D2 antag = antagonizes the human D2 dopamine receptor; P14416; HEK293 TREx D2 cells, calcium flux, dopamine EC80; inhibition, % at 10 µM; 2% of 340,000 active; AID 485344; in the data active = inhibition above about 30%; inactive = below that, where a call was filed
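Inhibition of EC80 dopamine-driven calcium flux, recorded kinetically, defines activity here; cells are a tetracycline-induced HEK293 T-REx line expressing force-coupled D2.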
D2 PAM-1 = human D2 receptor positive allosteric modulation. P14416. DiscoveRx D2 beta-arrestin cells, luminescence, 90 min; 100% = 57 uM dopamine signal. potentiation, % (concentration not given with the values). 0.23% of 360,000 active; in the data active = potentiation above about 50%; inconclusive = mostly about 30% to 49%
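PathHunter beta-arrestin assay in DiscoveRx D2 cells. Compounds were added with an EC20 of dopamine (50 nM final) for 90 min at 37 deg C. Luminescence was read 1 h after detection reagent, with 57 uM dopamine as the EC100 control.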
D2 PAM-2 = positively modulates the human D2 dopamine receptor allosterically; P14416; HEK293 T-REx D2, calcium flux, EC20 dopamine potentiation; potentiation, % at 10 µM; 0.34% of 340,000 active; AID 485347;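 active = potentiation over 3 SD above the plate norm, cut at about 30% in these data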
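Cells plated with tetracycline inducer and held overnight at 30 C; calcium dye loaded 30–90 min at room temperature; baseline taken, compound added and read 180 s; EC20 dopamine then added and read 180 s.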
Numbers stand for hits; n = inactive; u = inconclusive; x = no result shown.

SMILES | D2 ag-1 | D2 ag-2 | D2 antag | D2 PAM-1 | D2 PAM-2
Cc1ccc(Cn2c(SCc3ccc(C(=O)NC4CCCCC4)cc3)nc3ccncc32)cc1 | n | x | x | x | n
COc1ccc(CCNC(=O)c2cc3c(=O)oc4ccc(C)cc4c3s2)cc1OC | n | x | x | x | n
O=C(Cc1ccccc1)NCCSCc1ccc(Cl)cc1 | n | n | n | n | n
Cc1ccc(S(=O)(=O)Nc2c(O)ccc3ccccc23)cc1 | x | 56 | x | n | x
CCOC(=O)C1=C(C)N(CCCCCC(=O)O)C(=O)NC1c1ccc([N+](=O)[O-])cc1 (stereo not drawn) | 31.2 | n | n | n | n
Nc1nonc1C(=O)NCCNCc1ccc(Cl)c(Cl)c1 | n | x | x | x | n
CCOc1ccc(CNC(=O)C2CCCN(S(C)(=O)=O)C2)cc1OC (stereo not drawn) | n | n | 52.1 | n | n
CCc1cccc(CC)c1NS(=O)(=O)c1ccc2c(c1)CCN2C(=O)C1CC1 | n | x | x | x | n
COc1ccc2ccccc2c1/C=N\NC(=O)c1ccc(C)s1 | n | n | 40 | n | n
Cc1cccc(N2CCN(C(=O)c3ccc4c(Cl)c5c(nc4c3)CCCC5)CC2)c1C | x | x | x | x | n
COc1ccccc1C(=O)NNC(=O)c1ccc2ccccc2c1 | n | n | n | 66.9 | n
CN(C)Cc1cc(C(C)(C)c2ccccc2)ccc1O | x | n | x | n | x
Cc1nc2c(c(C)c1CCC(=O)NCc1ccc(F)cc1)c(=O)n(C)c(=O)n2C | n | x | x | x | n
CCOC(=O)c1sc(NC(=O)CSc2n[nH]c(-c3ccccc3)n2)c(C#N)c1C | n | n | 39 | n | n
CCCCc1nnc(SCC(=O)Nc2nccs2)n1C | n | n | n | n | n
NS(=O)(=O)c1ccc(CCNC(=O)COc2ccc3c4c(c(=O)oc3c2)CCC4)cc1 | n | n | n | n | 40
Cc1ccccc1/C=C/c1nc2ccccc2c(=O)[nH]1 | n | n | n | n | n
COc1ccc(OCC(=O)Nc2ccc3c(c2)nc(CN2CCCC2)n3C)cc1 | n | n | 45 | n | n
CCOC(=O)CC(NCc1ccc(OC)c(OCC)c1)c1ccc(C)cc1 (stereo not drawn) | n | n | 61 | n | n
COc1cccc(C(=O)N2CCCN(C)CC2)c1OC | x | n | x | n | x
O=C(CSc1nc2nc[nH]c2c(=O)[nH]1)NC1CCCCC1 | n | n | 48 | n | n
COc1ccc(C(CNC(=O)c2ccc(NS(=O)(=O)c3ccc4c(c3)OCCO4)cc2)N(C)C)cc1 (stereo not drawn) | n | n | 31 | n | n
COc1ccc2c(c1)c1nc3ccccc3nc1n2CCCN1C(=O)c2ccccc2C1=O | n | n | n | n | n
CC1CCN(CCc2nc3cc(NC(=O)COc4ccccc4)ccc3n2C)CC1 | n | n | 59 | n | n
CC1CCC(NC(=O)c2ccc(-n3cncn3)c([N+](=O)[O-])c2)CC1 (stereo not drawn) | n | n | 36 | n | n
SMILES | D2 ag-1 | D2 ag-2 | D2 antag | D2 PAM-1 | D2 PAM-2
O=C(Nc1nc2ccc(S(=O)(=O)N3CCCC3)cc2s1)c1cccs1 | n | n | n | n | n
O=C(Nc1cccc(-c2cscn2)c1)C1CCN(Cc2ccc(CO)o2)CC1 | n | n | n | n | n
CN1C(=O)N(CC(=O)N2CCN(c3ncccn3)CC2)C(=O)C12CCCCC2 | n | n | n | n | n
CC(C)CNC(=O)N1[C@H](c2cccs2)[C@@H](C)C(=O)[C@@H](C)[C@@H]1c1cccs1 | n | x | x | x | n
Fc1cccc(Cc2noc(CN3CCC(c4ccncc4)CC3)n2)c1 | n | n | 53 | n | n
O=C(CN1CCN(C(c2ccccc2)c2ccccc2)CC1)N1CCN(c2ccccc2)CC1 | n | n | n | n | n
COc1cc(NC(=O)C2CCC(=O)N2S(=O)(=O)c2ccc(C)cc2)cc(OC)c1 (stereo not drawn) | n | n | n | n | n
CC(C(=O)Nc1ccc(F)c(Cl)c1)N1Cc2ccccc2C1=O (stereo not drawn) | n | x | x | x | n
COc1ccc(NC(=O)c2ccc3c(c2)C(=O)N(CC2CCCO2)C3=O)c(OC)c1 (stereo not drawn) | n | n | n | n | 37
C(=C\c1ccccc1)/CN1CCN(C(c2ccccc2)c2ccccc2)CC1 | x | x | 53 | x | x
CCCCCn1c(S(=O)(=O)O)nc2ccccc21 | n | n | n | n | n
C=CCSc1nc(C)c(CCCC)c(=O)[nH]1 | n | n | n | n | n
COc1ccccc1-c1nn(-c2ccccc2)cc1C(=O)NCC(c1ccco1)N1CCCC1 (stereo not drawn) | n | n | 40 | n | n
O=C(O)CNCC1COc2ccccc2O1 (stereo not drawn) | n | n | n | n | n
